Assay [1] in a line: qHTS of pediatric cancer cell lines to identify multiple opportunities for drug repurposing: Primary screen for SK-N-MC cells (AID 1347093). Further: potency means the concentration at half of the fitted maximal effect. In short, it runs like this:
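Metabolically active cells were quantified by ATP-dependent luminescence (CellTiter-Glo, 15 min at room temperature) following 48 h treatment. Cells had been plated at 500-1,000 per well and settled for 5 h beforehand.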
(In general: Quantitative high-throughput screening tests each substance at several concentrations.)

Assay [2] is described as follows: qHTS of pediatric cancer cell lines to identify multiple opportunities for drug repurposing: Primary screen for BT-37 cells (AID 1347094). Further: series mostly up to about 57 µM. In short, it runs like this:
(§1)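 Primary screen of approved and investigational compounds on cells in growth media at 37 degrees C, 5% CO2. MIPE set at 11-point and NPC set at 8-point dilutions; viability scored by ATP-based luminescence at 48 hours.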

Assay [3] in a line: qHTS of pediatric cancer cell lines to identify multiple opportunities for drug repurposing: Primary screen for NB-EBc1 cells (AID 1347095). In outline: as §1
Assay [4] in a line: qHTS of pediatric cancer cell lines to identify multiple opportunities for drug repurposing: Primary screen for U-2 OS cells (AID 1347096). Further: nearly all actives have a fitted effect of over 50% in size. In outline:
(§2)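 Viability after 48 h compound treatment at 37C, 500-1,000 cells/well, read as ATP luminescence with CellTiter-Glo. Primary screens used 11-point (MIPE, 0.78 nM-46 µM) or 8-point (NPC, 0.59 nM-46 µM) final concentrations; follow-up screens used 11-point dilutions.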

Assay [5] can be described thus: qHTS of pediatric cancer cell lines to identify multiple opportunities for drug repurposing: Primary screen for SK-N-SH cells (AID 1347098). Further: nearly all actives have a fitted effect of over 65% in size. Further: potency means the concentration at half of the fitted maximal effect. In outline:
(§3)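 Cells (500-1,000/well) rested 5 h, then received compounds for 48 h; metabolically active cells were measured by CellTiter-Glo luminescence. Final concentrations spanned up to 46 µM (MIPE, 11-point) or 0.59 nM-46 µM (NPC, 8-point) in primary screens, 11-point in follow-ups.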

The nature of assay [6]: qHTS of pediatric cancer cell lines to identify multiple opportunities for drug repurposing: Primary screen for NB1643 cells (AID 1347099). Further: nearly all actives have a fitted effect of over 50% in size. Further: potency means the concentration at half of the fitted maximal effect. In outline:
as §1

Assay [7] can be described thus: qHTS of pediatric cancer cell lines to identify multiple opportunities for drug repurposing: Primary screen for LAN-5 cells (AID 1347100). Further: potency means the concentration at half of the fitted maximal effect. In short, it runs like this:
as §2

Assay [8] in a line: qHTS of pediatric cancer cell lines to identify multiple opportunities for drug repurposing: Primary screen for BT-12 cells (AID 1347101). Further: nearly all actives have a fitted effect of over 25% in size. Further: potency means the concentration at half of the fitted maximal effect. In short, it runs like this: as §3
The nature of assay [9]: qHTS of pediatric cancer cell lines to identify multiple opportunities for drug repurposing: Primary screen for Rh18 cells (AID 1347102). Further: nearly all actives have a fitted effect of over 65% in size. In outline: as §2
The nature of assay [10]: qHTS of pediatric cancer cell lines to identify multiple opportunities for drug repurposing: Primary screen for Saos-2 cells (AID 1347097). Further: nearly all actives have a fitted effect of over 40% in size. Further: potency means the concentration at half of the fitted maximal effect. In outline: as §1

Inconclusive results are not listed. Activity calls are given as the source filed them. The call rests on the fitted dose curve; in most records, active means well fitted curve in the direction sought with a large enough effect; inconclusive means small, poorly fitted or top-dose-only effect, or another doubt; inactive means no such curve, though single readings can be large; an effect the other way counts as inactive or inconclusive.

For `CCCCCCC(=O)CCCCCC/C=C/C[C@@H](O)[C@H](O)[C@@](N)(CO)C(=O)O`, the Potency result in assay [1], in assay [2], in assay [3], in assay [4], in assay [5] and in assay [6] was “inactive” throughout. The Potency entry in assay [7], in assay [8] and in assay [9] was “inactive” each time.
`CC(C)(C)NCC(O)c1cc(Cl)c(N)c(C(F)(F)F)c1` (centres undefined): the Potency entry in [1], in assay [2], in [3], in assay [4], in assay [10] and in assay [5] was “inactive” in each case. Besides, the Potency entry in assay [6], in assay [7], in assay [8] and in [9] was “inactive” throughout.
Regarding `O=C(N/N=C/c1ccc([N+](=O)[O-])o1)c1cc([N+](=O)[O-])cc([N+](=O)[O-])c1O`, the Potency result in assay [1], in assay [3], in assay [4], in assay [10], in assay [5] and in assay [6] was “inactive” in each case. Also, the Potency result in [7], in assay [8] and in assay [9] was “inactive” each time.
In the case of `CCCOC(=O)c1cncn1C(C)c1ccccc1` (centres undefined), the Potency entry in assay [1], in assay [2], in assay [3], in assay [4], in assay [10] and in [5] was “inactive” throughout. The Potency entry in [6], in [7] and in [8] was “inactive” each time.
Take `CC(C)c1cccc(C(C)C)c1O`: the Potency entry in assay [1], in assay [2], in assay [3], in [4], in [10] and in [6] was “inactive” throughout. The Potency entry in [7] and in assay [9] was “inactive” in each case.
For `[N-]=[N+]=CC(=O)OC[C@H](N)C(=O)O`, the Potency entry in [1], in [2], in [3], in [4], in assay [10] and in [5] was “inactive” in each case. For the same compound, the Potency entry in assay [6], in assay [7], in [8] and in [9] was “inactive” in each case.
Consider `CC(=O)OCC1=C(C(=O)O)N2C(=O)[C@@H](N)[C@H]2SC1`, for which the Potency result in assay [1], in [2], in assay [3], in assay [4], in [10] and in assay [5] was “inactive” in each case. Besides, the Potency entry in assay [6], in assay [7], in assay [8] and in assay [9] was “inactive” each time.
In the case of `Cc1ncsc1CCCl`, the Potency entry in assay [1], in assay [3], in [4], in [10], in [5] and in assay [6] was “inactive” each time. Further, the Potency entry in assay [7] and in assay [8] was “inactive” in each case.
`CCN[C@@H](C)Cc1cccc(C(F)(F)F)c1`: the Potency entry in assay [1], in assay [2], in assay [3], in assay [4], in assay [10] and in [5] was “inactive” throughout. Further, the Potency entry in assay [6], in [7] and in assay [8] was “inactive” in each case.
Regarding `C[C@]12CC[C@H]3[C@@H](CC[C@@]45O[C@H]4C(O)=C(C#N)C[C@]35C)[C@H]1CC[C@H]2O`, the Potency in assay [1] was 3.32 µM (active); in assay [5], 12.1 µM (active); in assay [7] it was 16.6 µM (active). For the same compound, the Potency entry in [2], in assay [4] and in assay [9] was “inactive” each time.
Turning to `C[C@@H]1CC2=CC(=O)CC[C@@H]2[C@H]2CC[C@@]3(C)[C@@H](CC[C@]3(C)O)[C@@H]21`, the Potency result in assay [1], in assay [2], in [3], in assay [4], in [10] and in [5] was “inactive” in each case. Also, in [7], the Potency entry was “inactive”.
As for `Clc1ccccc1N1CCNCC1`, the Potency entry in [1], in assay [2], in assay [3], in assay [4], in assay [10] and in [5] was “inactive” each time. Further, the Potency entry in assay [6], in assay [7], in assay [8] and in assay [9] was “inactive” throughout.
As to `CCC(CC)(CNC(=O)CCCO)c1cccc(OC)c1`, the Potency entry in assay [1], in [2], in assay [3], in [4], in assay [10] and in [5] was “inactive” in each case. In addition, the Potency entry in assay [7], in assay [8] and in [9] was “inactive” each time.
For `CCc1cc2c(s1)-n1c(C)nnc1CN=C2c1ccccc1Cl`, the Potency entry in assay [1], in assay [2], in assay [3], in [4], in assay [10] and in assay [5] was “inactive” each time. Besides, the Potency result in assay [6], in assay [7], in assay [8] and in assay [9] was “inactive” in each case.
In the case of `COC1CC(=C(c2cccs2)c2cccs2)C[N+](C)(C)C1` (centres undefined), the Potency result in assay [1], in assay [2], in assay [3], in [4], in assay [10] and in assay [5] was “inactive” each time. Further, the Potency entry in assay [6] and in assay [7] was “inactive” in each case.
For the compound `CCOC(=O)CC(SP(=S)(OC)OC)C(=O)OCC` (centres undefined), the Potency entry in assay [2], in assay [3], in [4], in assay [10], in [5] and in assay [6] was “inactive” throughout. Moreover, the Potency result in assay [7], in [8] and in assay [9] was “inactive” throughout.
As to `CC(C)C[C@H](CN)CC(=O)O`, in assay [1], the Potency was 23.5 µM (active). The Potency entry in assay [3], in [4], in assay [10], in assay [7], in [8] and in assay [9] was “inactive” throughout.
On to `c1ccc(N2CCNCC2)cc1`, for which the Potency result in assay [2], in assay [3], in assay [4], in [10], in assay [5] and in assay [6] was “inactive” in each case. For the same compound, the Potency result in assay [7], in assay [8] and in [9] was “inactive” throughout.
`Clc1cccc(SC2CCNCC2)n1`: the Potency entry in [2], in assay [3], in assay [4], in [10], in assay [5] and in assay [7] was “inactive” in each case. In assay [8], the Potency entry is “inactive”.
Turning to `O=C(CCCN1CCC2(CC1)C(=O)NCN2c1ccccc1)c1ccc(F)cc1`, the Potency entry in [1], in assay [3], in [4], in assay [5], in assay [6] and in [7] was “inactive” throughout.
In the case of `CN1CC[C@]23c4c5ccc(O)c4O[C@H]2[C@@H](O)CC[C@H]3[C@H]1C5`, the Potency entry in assay [1], in assay [3], in [4], in assay [10], in [5] and in [7] was “inactive” throughout. In addition, the Potency result in [8] is “inactive”.
With `Nc1nc(N)nc(NC2CC2)n1`, the Potency result in assay [2], in [3], in assay [4], in [10], in assay [5] and in assay [6] was “inactive” throughout. Further, the Potency entry in [7], in assay [8] and in assay [9] was “inactive” throughout.
For the compound `C#CC(O)(C=CCl)CC` (centres undefined), the Potency result in [1], in assay [3], in assay [4], in [10], in assay [5] and in assay [7] was “inactive” in each case. The Potency result in assay [8] and in assay [9] was “inactive” in each case.
`C#C[C@]1(O)CC[C@H]2[C@@H]3CCC4=CC(=O)CC[C@]4(C)[C@H]3CC[C@@]21C`: the Potency entry in assay [1], in [3], in [4], in assay [10], in assay [5] and in assay [7] was “inactive” throughout. The Potency result in assay [8] and in assay [9] was “inactive” each time.
On to `NC(=O)c1cc([N+](=O)[O-])cc([N+](=O)[O-])c1`, for which the Potency entry in assay [2], in assay [3], in assay [4], in [10], in [5] and in assay [6] was “inactive” throughout. The Potency result in assay [7] and in assay [8] was “inactive” in each case.
Regarding `C[C@]12CCC(=O)C=C1CC[C@@H]1[C@H]3CC[C@](C)(O)[C@@]3(C)CC[C@@H]12`, the Potency in assay [1] was 30.9 µM (active); in assay [10], 27.5 µM (active); in assay [6], 34.7 µM (active); in assay [8] it was 28.6 µM (active).
